KinaseGlo FLuc: counter-screen: inhibitors of Kinase-Glo firefly luciferase; Q27757; Kinase-Glo luciferase, ATP luminescence, 8 min; Potency, µM (doses to about 38.3 µM), inactives show at the highest dose activity change, negative = inhibition, most hits filed as inhibitors; hit rate 0.28% among 200,000; AID 1379; also: % is scaled to controls: 0 for no effect and ±100 for the full control effect; nearly all actives have a fitted effect of over 60% in size
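Recombinant Kinase-Glo luciferase, 10 uM ATP (linear range), luciferin; imidazole pH 7.2 / KCl / MgCl2 / Tween / BSA buffer; 8 min RT; luminescence.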
FLuc modulator: counter-screen for miR-21 project: firefly luciferase inhibitors or activators; purified FLuc, Km substrates, luminescence inhibition; Potency, µM (top dose mostly 57.5 µM), without a hit: top-dose activity change, negative = inhibition, actives largely listed as inhibitors; hit rate 6.9% among 360,000; AID 588342;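 also: plate controls were vehicle for no effect and reference inhibitor for full effect; nearly all actives have a fitted effect of over 55% in size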
Target sequence (P08659 whole entry, looked up): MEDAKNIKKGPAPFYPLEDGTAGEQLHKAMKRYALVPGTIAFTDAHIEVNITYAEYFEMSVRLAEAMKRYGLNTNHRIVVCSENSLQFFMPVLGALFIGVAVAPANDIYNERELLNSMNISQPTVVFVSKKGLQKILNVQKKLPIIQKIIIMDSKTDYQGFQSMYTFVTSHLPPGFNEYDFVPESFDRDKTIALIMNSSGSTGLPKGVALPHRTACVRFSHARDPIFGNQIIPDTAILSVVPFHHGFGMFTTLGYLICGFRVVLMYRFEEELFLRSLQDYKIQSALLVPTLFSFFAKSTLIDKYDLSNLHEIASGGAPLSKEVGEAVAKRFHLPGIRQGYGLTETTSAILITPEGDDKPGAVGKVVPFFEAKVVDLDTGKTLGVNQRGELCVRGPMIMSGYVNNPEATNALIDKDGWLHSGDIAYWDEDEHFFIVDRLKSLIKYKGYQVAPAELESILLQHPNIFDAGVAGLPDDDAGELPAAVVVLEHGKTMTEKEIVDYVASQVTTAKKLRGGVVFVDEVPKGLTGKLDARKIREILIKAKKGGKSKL
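Purified P. pyralis luciferase, 10 nM final, with Km-level 10 uM D-luciferin and 10 uM ATP in 50 mM Tris acetate pH 7.5, 10 mM Mg acetate, 0.01% Tween-20, 0.05% BSA; 6-point qHTS titration about 60 µM downward; luminescence read.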
ELG1 genotox: inducers of genotoxicity in HEK293T ELG1-luciferase cells. hit rate 1.3% among 330,000. HEK293T ELG1-luciferase reporter, luminescence, 16 h. AID 504466. Potency, µM (doses to about 46 µM), inactives show at the top dose activity change, positive = activation, actives largely listed as activators; also: % of control where 0% means no effect; nearly all actives have a fitted effect of over 60% in size
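HEK293T cells expressing luciferase-tagged ELG1 were exposed to compound or DMSO vehicle for 16 hr at 37 °C and 5% CO2. Luciferase activity was then measured with ONE-Glo after 30 min at room temperature.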
Rab9 promoter act: activators of Rab9 promoter | Huh7 Rab9 promoter-luciferase reporter, luminescence, 24 h | Potency, µM (titrated, usually from 9.22 µM), inactives show at the top dose activation, negative = inhibition, actives largely listed as activators | hit rate 2.8% among 320,000 | AID 485297; also: % of control where 0% means no effect; nearly all actives have a fitted effect of over 60% in size
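Using Huh7 cells stably transfected with Rab9 promoter–luciferase, compounds were incubated 24 h at 37 °C, 5% CO2; luciferase luminescence was read 10 min after reagent addition.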
NPC1 promoter act: activates the NPC1 promoter; Huh7 NPC1 promoter luciferase reporter, 24 h; Potency, µM (titrated, usually from 9.22 µM), without a hit: at the top dose activation, most hits filed as activators; hit rate 2.4% among 320,000; AID 485313; also: % of control where 0% means no effect; nearly all actives have a fitted effect of over 60% in size
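In 1536-well qHTS, Huh7 cells harboring an NPC1 promoter–luciferase construct received compound for 24 h; activation was quantified by luminescence following luciferase reagent addition.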
SMN2 splice enh: SMN2 splice variant enhancement; Potency, µM (doses to about 46.1 µM), for inactives: top-dose activity change, positive = activation, most hits filed as activators; hit rate 2.8% among 210,000; HEK293 SMN2-luciferase splicing reporter, luminescence, 30-36 h; also: % of control where 0% means no effect; nearly all actives have a fitted effect of over 55% in size
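qHTS luciferase splicing reporter: luminescence rises when SMN2 exon 7 is included in transfected HEK293 cells. Compound exposure lasted 30-36 h at 37C, with 4.5 mM final sodium butyrate as control, followed by a ONE-Glo read.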
An asterisk follows results filed as active; ? = inconclusive; / = no result given; [ ] = dose if it differs, or a comment. Most compounds without a hit are left out; they make up all but 7.4% or so of the library. Calls follow the shape of the dose curve; as a rule, active = well fitted curve in the direction sought with a large enough effect; inconclusive = small, poorly fitted or top-dose-only effect, or another doubt; inactive = no such curve, though single readings can be large; an effect the other way counts as inactive or inconclusive. Potency is read from the fitted curve at half-maximal effect.

SMILES | KinaseGlo FLuc | FLuc modulator | ELG1 genotox | Rab9 promoter act | NPC1 promoter act | SMN2 splice enh
COc1ccc(-c2nn(-c3ccccc3)cc2C(=O)Nc2ccc(C(=O)O)cc2)cc1OC | / | 4.26µM* | 16.0% | 15.7% | 17.9% | /
Cc1cc(NC(=O)c2ccco2)ccc1-n1cnnn1 | -10.1% | 21.3µM* | ? | ? | ? | 6.9%
CCC(=O)NC(=S)Nc1ccc(NC(=O)CC)cc1 | -0.9% | -7.5% | 0.4% | 0.3% | -2.7% | 11.7%
Cc1ccc(-c2cnn3c(N4CCOCC4)cc(C)nc23)cc1 | / | 0.477µM* | ? | -13.5% | -10.9% | /
Cc1cccc(NC(=O)Nc2cc(C)cc(C)n2)c1 | -3.4% | 1.51µM* | ? | 1.26µM* | 2.24µM* | 5.01µM*
COc1cc(C)c(NC(=S)Nc2ccc(C)c(Cl)c2)cc1OC | 0.9% | 5.4% | -1.4% | 0.1% | -2.2% | -12.9%
Cc1noc(C)c1C(=O)N1CCC[C@@]2(CCN(Cc3cc(C(F)(F)F)cc(C(F)(F)F)c3)C2)C1 | -2.8% | / | / | / | / | -14.1%
COc1ccccc1-n1cnc2cc(NCc3ccccn3)ccc21 | 0.9% | 15.1µM* | 10.0% | 16.0% | -2.9% | 10.8%
CC(/C=C1\SC(=S)N(CCCC(=O)Nc2ccc(C(=O)O)c(O)c2)C1=O)=C\c1ccccc1 | 0.1% | 10.7µM* | ? | ? | 18.4% | 35.5µM*
Cc1ccccc1Nc1nc(N)nc(CSc2nnnn2C)n1 | -7.2% | ? | ? | 2.51µM* | 3.55µM* | 12.6µM*
Cc1cccn2cc(-c3ccc(Cl)cc3)nc12 | / | 0.379µM* | 2.06µM* | 1.26µM* | ? | /
NC(=O)CSc1nnc(NC(=O)c2ccc(S(=O)(=O)N3CCCCC3)cc2)s1 | / | -13.7% | -1.9% | 0.4% | -4.3% | /
NS(=O)(=O)c1ccc(N=NN2CCCCC2)cc1 | -2.9% | 16.9µM* | 11.4% | ? | ? | /
CCOc1ccc(S(=O)(=O)c2cn(Cc3ccccc3C)c3ccc(OC)cc3c2=O)cc1 | / | -0.6% | / | / | / | 0.3%
COc1ccc(C)cc1NC(=O)c1nn(-c2ccccc2)cc1OC | / | ? | -16.5% | -5.5% | -13.4% | /
CCOc1ccc(/C=C2\CCC(C3CCCC3)C2=O)cc1 (centres undefined) | / | 0.536µM* | ? | 3.98µM* | 3.55µM* | /
CC(=O)c1c(C)[nH]c(C(=O)Nc2cc(C)ccc2C)c1C | 0.9% | -1.7% | -0.8% | 2.5% | 5.0% | -12.9%
Cc1noc(C)c1COC(=O)/C=C/c1ccccc1Cl | 1.7% | ? | 2.1% | -0.1% | -0.5% | -5.9%
Cc1ccc(-n2ccnc(NCCc3ccc(S(N)(=O)=O)cc3)c2=O)cc1C | / | -10.6% | / | / | / | /
CN(Cc1ccccc1)/C(=N/O)c1cccc(Cl)c1 | / | -3.8% | 3.5% | 0.1% | -3.6% | /
N#C/C(=C\c1cccs1)C(=O)c1ccccc1 | / | 15.1µM* | 3.9% | 7.8% | 2.1% | /
Cc1ccc2c(Cl)c(C)c(N3CCCC3)nc2n1 | 0.3% | 16.9µM* | 1.3% | 1.8% | -2.1% | -10.3%
O=C(N[C@@H](Cc1c[nH]c2ccccc12)C(=O)NC1CC1)c1ccccc1Cl | -0.3% | ? | ? | ? | ? | 11.2µM*
CCOc1ccc(C(=O)NC2CC(=O)N(c3ccc(C)cc3)C2)cc1OCC (centres undefined) | / | 3.8% | / | / | / | /
NC(=O)c1c(/N=C/c2cccs2)sc2c1CCCC2 | / | 12µM* | 8.9% | ? | 1.26µM* | /
SMILES | KinaseGlo FLuc | FLuc modulator | ELG1 genotox | Rab9 promoter act | NPC1 promoter act | SMN2 splice enh
COC(=O)c1c(-c2ccccc2OC)sc2ccccc12 | / | -10.2% | -0.8% | -3.6% | 0.0% | /
Cc1ccc(NC(=O)Cn2c(=O)n(Cc3ccco3)c(=O)c3oc4ccccc4c32)cc1C | / | 7.6% | / | / | / | /
COc1ccc(NC(=S)N2CCCC(c3nc4ccc(C)cc4[nH]3)C2)cc1 (centres undefined) | -0.2% | 13.5µM* | -1.8% | -6.3% | -1.1% | /
COc1ccc2nc(N3C(=O)CNC3=S)sc2c1 | / | 2.39µM* | 20.6µM* | 1.26µM* | 3.55µM* | /
CN(C)c1ccc(/C=N/NC(=O)c2ccccc2O)o1 | -2.9% | 21.3µM* | 1.5% | 4.8% | -3.0% | 1.2%
Cc1ccc(-c2nc3n(n2)C(c2ccccc2C)C=C(c2ccc(Cl)cc2)N3)cc1 (centres undefined) | / | 0.8% | / | / | / | 17.0%
CN(Cc1ccccc1)C(=O)C1CCN(S(=O)(=O)c2cccc3nonc23)CC1 | / | 0.5% | -2.5% | -6.0% | 2.1% | /
Cc1ccc(OCc2ccc(C(=O)Nc3nccs3)o2)cc1 | -0.4% | 16.9µM* | 3.1% | 15.9% | 25.8% | 9.8%
O=C(c1ccccc1)c1ccc2cc(O)ccc2c1 | / | 15.1µM* | ? | ? | ? | /
NC(=O)C(=O)N/N=C1\CCc2ccccc21 | -0.2% | 10.7µM* | ? | 21.2% | 7.3% | 12.6µM*
CCOc1ccc(CNC(=O)c2ccc3c(c2)nc2n3CCC(C)C2)cc1OC (centres undefined) | / | -16.9% | / | / | / | /
COc1cccc(N2CC(C(=O)Nc3nnc(SCC(=O)NC4CCCC4)s3)CC2=O)c1 (centres undefined) | / | 6.4% | 6.0% | 0.5% | -1.7% | /
Cc1cc2ncn(C(=O)N3CCC(C)CC3)c2cc1C | -1.5% | ? | 12.4% | ? | 22.9% | 15.8µM*
O=C(O)CCC(=O)c1ccc2ccc3cccc4ccc1c2c34 | -1.7%[7.66 µM] | 21.3µM* | 4.4% | -3.5% | -0.6% | -13.0%[9.22 µM]
Cc1ccc(Cn2c(SCC(=O)C(C)(C)C)nc3ccsc3c2=O)cc1 | / | 1.1% | / | / | / | /
Clc1ccc(-c2nc(Cc3ccccc3Cl)no2)cc1 | -4.8% | 15.1µM* | 11.2% | 22.9% | 13.5% | 0.1%
O=C(NCc1cccs1)c1ccc2c(c1)N(Cc1ccccc1Cl)C(=O)c1ccccc1S2 | / | 0.9% | / | / | / | /
CC(C)(C)c1ccc(S(=O)(=O)CCc2ccccn2)cc1 | 2.2% | 16.9µM* | 20.6µM* | ? | ? | 9.3%
COc1ccc(/C=N/Nc2cn[nH]c(=O)c2Cl)cc1 | -4.1% | ? | 20.6µM* | 23.8% | 18.2% | ?
COc1ccccc1CNC(=O)C(=O)c1cn(CC(=O)N2CCCC2)c2ccccc12 | / | ? | 2.6% | 6.5% | 16.7% | /
O=C(COc1ccc(Br)cc1Cl)NC1CCCCC1 | 2.3% | 3.01µM* | ? | 1.41µM* | 2.82µM* | ?

From PubChem
